Results taken from PubChem BioAssay AID1004 (SRMLSC, 2008).
A number with no mark means an inactive call.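 How the source made its calls: active means viability at 10 µM of 29.74% or lower, 3 SD below the compound median; inactive means the rest.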

experiment: viability of HCT116 lacking mutant beta-catenin – cell-based, DP diverse set, validation, pilot screen (AID 1004); conditions: HCT116 (mutant beta-catenin deleted) viability, CellTiter-Glo, 60 h; at 10 µM; active compounds read low

Row | SMILES | viability [%]
1 | COc1ccc2cc1Oc1ccc(cc1)C[C@H]1c3c(cc4c(c3Oc3cc5c(cc3OC)CCN(C)[C@@H]5C2)OCO4)CCN1C | 66.6
2 | CCC(C)CCCCC(=O)N[C@@H](CCN)C(=O)N[C@H](C(=O)N[C@@H](CCN)C(=O)N[C@H]1CCNC(=O)C([C@@H](C)O)NC(=O)[C@@H](CCN)NC(=O)[C@H](CCN)NC(=O)[C@H](CC(C)C)NC(=O)[C@@H](CC(C)C)NC(=O)[C@H](CCN)NC1=O)[C@@H](C)O (stereo not given in full) | 94.3
3 | CC12CC3(O)OC(O1)C1(COC(=O)c4ccccc4)[C@@H]3CC21O[C@@H]1O[C@H](CO)[C@@H](O)[C@H](O)[C@H]1O | 93.9
4 | COC(=O)c1cc2c(s1)-c1ccccc1OC2 | 98
5 | C=C1OC(CO)(n2cnc3c(N)ncnc32)C(O)C1O (stereo not given) | 95.1
